Columns and labels:
[1] = tested on: E18 rat cortical neuron-glia co-culture; test: fiber score / MBP score (myelination specific beyond OL differentiation) (ratio); higher = more myelination-specific MBP alignment; details: treatment time: 8 days (DIV5-DIV13)
In short: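 Papain-dissociated primary E18 rat cortical co-cultures, plated at 20,000 cells/well on poly-d-lysine/laminin 96-well plates, were exposed to library compounds at 1 or 5 µM in myelination medium between DIV5 and DIV13. Following fixation in 4 % paraformaldehyde, cultures were stained for MBP, Olig2 and DAPI, and four 10X fields per well were analysed in duplicate wells. Values are the ratio of fiber score (continuous MBP fiber length per Olig2+ nucleus) to MBP score (thresholded MBP area × intensity per Olig2+ nucleus).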

[2] = tested on: E18 rat cortical neuron-glia co-culture; test: myelination (MBP fiber length per Olig2+ nucleus), % of 1 µM DAPT response (DMSO = 0) (% of DAPT); higher = more myelination, active = 50 or more; details: treatment time: 8 days (DIV5-DIV13)
In short: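 Myelination, expressed as continuous straight MBP fiber length per Olig2+ nucleus, was normalised to 0.1 % DMSO as 0 and a 1 µM positive control as 100. The cultures were primary E18 rat cortical co-cultures dissociated with papain and plated at 20,000 cells/well on poly-d-lysine/laminin-coated 96-well plates. They received library compounds at 1 or 5 µM in myelination medium between DIV5 and DIV13. Analysis covered four 10X fields per well in duplicate wells after 4 % paraformaldehyde fixation and immunostaining for MBP and Olig2 with DAPI.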

| Compound | fiber score / MBP score ([1]; 1 µM) | fiber score / MBP score ([1]; 5 µM) | myelination ([2]; 1 µM) | myelination ([2]; 5 µM) |
| --- | --- | --- | --- | --- |
| NC(=O)OCC(COC(N)=O)c1ccccc1 [Felbamate] | 0.591 | 0.769 | -15.5 (inactive) | -10.2 (inactive) |
| CCC[C@@H]1C[C@@H](C(=O)N[C@@H]([C@H]2O[C@H](SC)[C@H](O)[C@@H](O)[C@H]2O)[C@@H](C)O)N(C)C1 [Lincomycin] | 0.754 | 0.914 | -22.9 (inactive) | 7.24 (inactive) |
| O=C(O)c1cccnc1 [Niacin] | 1.05 | 0.998 | 9.03 (inactive) | 7.38 (inactive) |
| CC(C)n1c(/C=C/C(O)CC(O)CC(=O)O)c(-c2ccc(F)cc2)c2ccccc21 (centres undefined) [Fluvastatin] | 0.312 | 0.319 | -15.7 (inactive) | -13.7 (inactive) |
| CCOC(=O)O[C@]1(C(=O)OCCl)CC[C@H]2[C@@H]3CCC4=CC(=O)C=C[C@]4(C)[C@H]3[C@@H](O)C[C@@]21C [Loteprednol etabonate] | 0.604 | 0.881 | -14.2 (inactive) | -1.58 (inactive) |
| COc1cc(CNC(=O)CCCC/C=C\C(C)C)ccc1O [Zucapsaicin] | 0.875 | 1.51 | -19.7 (inactive) | 98.2 (active) |
| CCn1cc(C(=O)O)c(=O)c2cc(F)c(N3CCNCC3)cc21 [Norfloxacin] | 0.701 | 0.729 | -19.9 (inactive) | -11.1 (inactive) |
| CCn1cc(C(=O)O)c(=O)c2cc(F)c(N3CCN(C)CC3)cc21 [Pefloxacin] | 1 | 0.8 | -8.57 (inactive) | -12.3 (inactive) |
| CN(C)CCc1c[nH]c2ccc(Cn3cncn3)cc12 [Rizatriptan] | 0.516 | 0.414 | -15 (inactive) | -20.4 (inactive) |
| CN(C)CCOC(c1ccccc1)c1ccccc1 [Diphenhydramine] | 0.668 | 0.525 | -12.1 (inactive) | -17.4 (inactive) |
| O=C(O)/C=C/c1ccc(Cn2ccnc2)cc1 [Ozagrel] | 0.768 | 1.11 | -6.75 (inactive) | -0.768 (inactive) |
| Cc1ccc(N(CC2=NCCN2)c2cccc(O)c2)cc1 [Phentolamine] | 0.701 | 0.56 | -21.8 (inactive) | -26.1 (inactive) |
| COc1ccc2[nH]c([S+]([O-])Cc3ncc(C)c(OC)c3C)nc2c1 (centres undefined) [Omeprazole] | 0.656 | 0.73 | -8.06 (inactive) | -4.44 (inactive) |
| O=C1CC2(CCCC2)CC(=O)N1CCCCN1CCN(c2ncccn2)CC1 [Buspirone] | 0.713 | 0.313 | -14.9 (inactive) | -34 (inactive) |
| CCN(CC)CCOC(=O)c1ccc(N)cc1 [Procaine] | 1.09 | 1.47 | 6.68 (inactive) | 23.1 (inactive) |
| CCC(=O)NS(=O)(=O)c1ccc(-c2c(-c3ccccc3)noc2C)cc1 [Parecoxib] | 0.57 | 1.01 | -22.9 (inactive) | 1.22 (inactive) |
| CC(C)(C(=O)c1cccnc1)c1cccnc1 [Metyrapone] | 0.588 | 0.894 | -19.7 (inactive) | -9.03 (inactive) |
| CC(=O)/N=c1/sc(S(N)(=O)=O)nn1C [Methazolamide] | 0.875 | 0.672 | -8.24 (inactive) | -24.1 (inactive) |
| CN1CCC[C@H]1c1cccnc1 [Nicotine] | 0.761 | 1.06 | -10.1 (inactive) | 2.28 (inactive) |
| CC(C)(C)NC(=O)[C@H]1CC[C@H]2[C@@H]3CC[C@H]4NC(=O)C=C[C@]4(C)[C@H]3CC[C@]12C [Finasteride] | 0.7 | 0.898 | -19.1 (inactive) | -10.7 (inactive) |
| Nc1ncn([C@@H]2O[C@H](CO)[C@@H](O)[C@H]2O)c(=O)n1 [Azacitidine] | 0.686 | 0.777 | 3.99 (inactive) | 12.8 (inactive) |
| CC[C@@H]1C(=O)OC[C@@H]1Cc1cncn1C [Pilocarpine] | 0.814 | 0.782 | -24.8 (inactive) | -11.2 (inactive) |
| CCCOc1ccc(C(=O)OCCN(CC)CC)cc1N [Proxymetacaine] | 1.15 | 0.433 | 13.3 (inactive) | -12.1 (inactive) |
| Clc1ccccc1C(c1ccccc1)(c1ccccc1)n1ccnc1 [Clotrimazole] | 0.906 | 1.15 | 7.64 (inactive) | -27.1 (inactive) |
| C[n+]1ccccc1C=NO [Pralidoxime] | 0.884 | 1.12 | -7.49 (inactive) | 1.41 (inactive) |
| C[C@H]1O[C@H](O[C@H]2[C@H](O)[C@@H](O)[C@@H](O[C@H]3[C@H](O)[C@@H](O)C(O)O[C@@H]3CO)O[C@@H]2CO)[C@H](O)[C@@H](O)[C@@H]1N[C@H]1C=C(CO)[C@@H](O)[C@H](O)[C@H]1O (some centres undefined) [Acarbose] | 0.856 | 0.99 | -11.8 (inactive) | -6.72 (inactive) |

Source: the supplement of paper PMC4840960
